# This is a sample that favours compounds with a hit; in the whole collection about 2.4% have one here.
# Anesthetic bind: candidate novel general anesthetic via apoferritin binding; P02791; apoferritin/1-aminoanthracene competitive binding, fluorescence; Potency, µM (series often up to 77.5 µM), for inactives: at the highest dose activity change, negative = displacement, most hits filed as inhibitors; 0.074% of 350,000 active; AID 485281; also: % is scaled to controls: 0 for no effect and ±100 for the full control effect; nearly all actives have a fitted effect of over 20% in size
# Target sequence (P02791 2-175 limits assumed): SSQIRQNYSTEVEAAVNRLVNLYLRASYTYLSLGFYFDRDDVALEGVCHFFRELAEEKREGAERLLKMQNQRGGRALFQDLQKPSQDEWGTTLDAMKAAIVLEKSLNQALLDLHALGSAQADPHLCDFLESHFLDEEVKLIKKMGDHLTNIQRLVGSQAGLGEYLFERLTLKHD
#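 In PBS, apoferritin at 10 uM is loaded with 1-AMA from a 50% saturated solution. After 10 min of compound exposure at ambient temperature, reduced 535 nm fluorescence indicates probe displacement.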
# S2 tox: viability counter-screen for ATXN expression inhibitors. S2 cells (HEK-293 line with an ATXN2-luciferase reporter) viability, CellTiter-Fluor protease fluorescence, 24 h. 0.49% of 400,000 active. Potency, µM (series often up to 56.7 µM), hits mostly cytotoxic; also: nearly all actives have a fitted effect of over 40% in size
# TGFb inhibitor: inhibitors of TGF-b signaling; AID 588855; HepG2 CAGA-GFP TGF-b/SMAD3 reporter, GFP fluorescence, 18 h; TGF-beta stimulated, 500 pg/mL final; 1.2% of 410,000 active; Potency, µM (doses to about 46.1 µM), for inactives: at the highest dose activity, negative = inhibition, most hits filed as inhibitors; also: % is scaled to controls: 0 for no effect and ±100 for the full control effect; nearly all actives have a fitted effect of over 65% in size
#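 Smad-responsive CAGA-GFP expression was quantified in HEPG2 cells exposed to compounds and 500 pg/mL final TGF-beta for 18 h at 37 degrees C; unstimulated wells defined full inhibition.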
# HepG2 tox: counter-screen for TGF-b inhibitors: cytotoxicity in HepG2 cells; Potency, µM (series often up to 46.1 µM), for inactives: at the top dose activity change, negative = cytotoxicity, actives largely listed as cytotoxic; HepG2 CAGA-GFP viability, ATP luminescence, 18 h; 0.76% of 410,000 active; AID 588856
#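 HepG2 CAGA-GFP cells (1000/well, DMEM with 1% FBS) received compound, then TGF-beta at 500 pg/mL final, and were incubated 18 hours at 37 degrees C. Viability was read by CellTiter-Glo luminescence. Media-only wells were set as complete cell-killing and DMSO as no toxicity.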
# ATXN2 expr inh: reduces ATXN2 reporter expression in HEK-293 cells; Potency, µM (doses to about 57 µM), without a hit: top-dose activity change, negative = inhibition, usual class: inhibitors; HEK-293 ATXN2-luciferase reporter, luminescence, 24 h; 0.72% of 360,000 active; also: % is scaled to controls: 0 for no effect and ±100 for the full control effect; nearly all actives have a fitted effect of over 55% in size
#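 ATXN2-luciferase reporter cells (luciferase flanked by upstream and downstream ATXN2 gene portions) were treated 24 h at 37 °C with compounds at up to 57 uM. SteadyGlo luminescence gave expression; GF-AFC fluorescence gave viability.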
# Active calls of the source: *; i = inactive; ? = inconclusive; nt = no result given; ! = a repeat was not active; [ ] = remark or other dose. Calls follow the shape of the dose curve; as a rule, active = well fitted curve in the direction sought with a large enough effect; inconclusive = small, poorly fitted or top-dose-only effect, or another doubt; inactive = no such curve, though single readings can be large; an effect the other way counts as inactive or inconclusive. Potency is read from the fitted curve at half-maximal effect.
SMILES,Anesthetic bind,S2 tox,TGFb inhibitor,HepG2 tox,ATXN2 expr inh
CC(C)N(C(=O)CO/N=C/c1cccc([N+](=O)[O-])c1)C(C)C,45µM*,i,-18%,-36%,16%
Cc1cccc(CNC(=O)c2c3n(c(C)cc2=O)-c2ccccc2SC(c2sccc2C)C3)n1 (stereo not drawn),nt,i,nt,nt,nt
CCOC(=O)c1nn(-c2ccccc2)c(=O)c2c(NC(C)=O)scc12,-4%,i,2%,3.2µM*,-24%
Cc1ccc(Nc2c(-c3ccccn3)nc3cc(C)ccn23)cc1,-22%,?,?,-38%,3.5µM*
CC(C)c1ccc(NC(=O)c2ccc(F)c(S(=O)(=O)N3CCc4ccccc4C3)c2)cc1,6%,nt,-38%,-16%,nt
COc1cc(CN2CCOc3ccc(CN4CCC(O)(c5cccnc5)CC4)cc3C2)cc(OC)c1,nt,i,nt,nt,nt
Cc1cccc(NC(=S)NCC(C)CSc2ccc(Cl)cc2)c1 (stereo not drawn),14%,i,13µM*,14µM*,nt
O=C(COc1ccccc1Cl)Nc1ccc(N2CCCC2)cc1,-18%,i,6%,-19%,0%
Cc1ncsc1CCC(=O)N1CCCC(c2nc(-c3ccncc3)ncc2-c2ccccc2)C1 (stereo not drawn),nt,i,nt,nt,nt
COC(=O)C1CCCCN1Cc1ccc2c(c1)CN(C1CCSCC1)CCO2 (stereo not drawn),nt,i,nt,nt,nt
CC(C)(C)c1cc(NCc2ccccn2)n2ncc(-c3ccccc3)c2n1,119%,i,14µM*,-32%,-34%
O=C(COC(=O)Cc1ccccc1F)Nc1cc(S(=O)(=O)N2CCOCC2)ccc1N1CCCC1,-13%,1µM*,-14%,-35%,3%
Cc1c(CCOC(=O)c2ccc(Cl)cc2Cl)sc[n+]1CC(=O)c1ccc(Br)cc1,nt,i,?,14µM*,nt
Cc1sc2ccccc2[n+]1CCCC[n+]1c(C)sc2ccccc21,nt,nt,?,-31%,nt
O=C(Nc1ccc(Cl)c(C(F)(F)F)c1)c1ccncc1,-9%,i,0%,-15%,-25%
CC(C)CC(N)c1csc(NC(=O)NCCc2ccccc2)n1 (stereo not drawn),nt,i,-3%,-28%,-11%
N#CC(=C1Nc2ccccc2S1)c1ccnc(OCc2ccc(CN3CCOCC3)cc2)n1,nt,nt,nt,nt,0.014µM*
Cc1ccccc1NS(=O)(=O)c1ccc2[nH]cc(C(=O)NCCc3ccccc3)c(=O)c2c1,-10%,nt,20µM*,-42%,nt
Cc1ccc(OCc2ccc(-c3nc(C#N)c(NCc4ccccc4Cl)o3)o2)cc1,139%,20µM*,?,-62%,?
CCOC(=O)C1=C(CSc2nc3ccccc3s2)NC(=O)NC1c1cc(C)ccc1C (stereo not drawn),-21%,?,11µM*,11µM*,-36%
CC(C)CC1(C)NC(=O)N(CC(=O)Nc2ccc3c(c2)CCC3)C1=O (stereo not drawn),?,i,-15%,-14%,-15%
O=C1CCCCCCC1Sc1ccccc1[N+](=O)[O-] (stereo not drawn),7.9µM*,i,14%,0%,1%
COc1cccc2sc(Nc3nnc(-c4ccc(F)cc4)o3)nc12,0%,nt,-23%,13µM*,?
COC(=O)N/N=C/c1cn(CCOc2cccc(OC)c2)c2ccccc12,-9%,i,?,-47%,nt
O=C(NCCc1ccc(Cl)cc1)c1ccc(Cn2c(=O)c3cccn3c3cccnc32)cc1,-2%,nt,11µM*,-60%,nt
SMILES,Anesthetic bind,S2 tox,TGFb inhibitor,HepG2 tox,ATXN2 expr inh
CC(=O)C[C@H]1c2cc(F)cc(F)c2S(=O)(=O)N1C1CCN(Cc2ccccc2)CC1,nt,nt,-20%,3%,nt
COc1ccccc1-c1cc(C(F)(F)F)nc(S(=O)(=O)CCCC(=O)O)n1,-9%,?,18µM*,-46%,?
Cc1c(C(=O)OCC(=O)N(C)c2ccccc2)oc2ccccc12,?,i,6%,22%,43%
O=C(COC(=O)c1ccccc1)Nc1ncc([N+](=O)[O-])s1,nt,i,-24%,-9%,19%
CCOc1ccccc1CNC(=O)C1CCN(c2nnc(C)c3c(C)n(-c4ccc(C)cc4)nc23)CC1,-31%,nt,11µM*,10µM*!,?
NC(CCc1ccccc1)c1csc(Nc2ccc(C(=O)c3ccccc3)cc2)n1 (stereo not drawn),nt,?,?,16µM*,?
COc1ccc(CN2CCCC(n3cc(C(=O)NC4CCCC4)nn3)C2)c(O)c1 (stereo not drawn),nt,i,nt,nt,nt
CN1CCN(C(=O)c2ccc(S(=O)(=O)N(C)c3ccccc3)cc2)CC1,nt,i,0%,2%,nt
CC(C)N(C(=O)[C@H]1CC(CC(=O)NCCC2=CCCCC2)C(=O)N2CCc3c([nH]c4ccccc34)[C@]12C)C(C)C (stereo partly drawn),nt,40µM*,?,-8%,?
COc1ccc(OCC(=O)N2CCN(c3cccc(Cl)c3)CC2)cc1,-5%,i,-27%,-14%,-4%
CCCCCc1c(-c2ccccc2OC)ncn1CCc1ccccc1OC,nt,nt,nt,nt,-35%
CCOc1ccc(CNC(=O)C2CCN(c3nnc(C)c4c(C)n(-c5ccc(C)cc5)nc34)CC2)cc1,-22%,?,?,-107%,nt
CCc1ccccc1NC(=O)Cn1c(-c2nonc2N)nc2ccccc21,-3%,nt,-22%,-1%,nt
CCN1CSC(=S)N(Cc2ccc(OC)cc2)C1,-4%,?,4µM*,7.9µM*,nt
CC(C)Nc1nc(C#N)nc(Nc2ccccc2)n1,-20%,nt,nt,nt,nt
CCC(C)(C)C1CCc2[nH]nc(C(=O)NC(C)C)c2C1 (stereo not drawn),nt,?,-14%,-18%,-33%
CN1C(=O)c2ccccc2Sc2ccc(NC(=O)NCc3ccccc3Br)cc21,2%,nt,?,-49%,nt
COc1ccc(Cl)cc1NC(=O)Nc1cccc([N+](=O)[O-])c1C,-8%,?,?,-2%,20µM*
CCC[C@@H](CNC)NC[C@H](Cc1ccccc1)NCCCCc1ccccc1,-14%,nt,?,-123%,25µM*

# Bioassay records from PubChem.
